We go through 96 compounds from PubChem BioAssay AID430 (Sanford-Burnham Center for Chemical Genomics, 2006).

Among all 63,000 compounds or so, about 1,100 (1.7%) were called active. The full list was thinned out, with actives kept by preference. Results with a measured potency or affinity are listed apart. Unmarked numbers belong to inactive results. No stated cut-off is given here; in the data, active means cytotoxicity above about 50%; inactive means the rest.

The test can be described thus: cytotoxicity in HPDE-C7 cells, cell-based, fluorescence, HTS (AID 430).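 Further: cells exposed to compound for 48 hours before viability readout; 0% = vehicle and 100% = reference cytotoxic drug.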 As to conditions: HPDE-C7 pancreatic duct cells viability, at 10 µM, hits give high values.
In the case of `Cc1ccccc1C(=O)Nc1nnc(-c2ccc(F)cc2)o1`, the cytotoxicity is 18.7%.

Turning to `CC1CCCCN1C(=O)c1cnn2c(C(F)(F)F)cc(-c3ccco3)nc12` (stereo unspecified), the cytotoxicity was -7.7%.

Turning to `Cc1ccccc1Cn1cc(NC(=O)c2cc3nc(-c4ccco4)cc(C(F)(F)F)n3n2)cn1`, the cytotoxicity is 29.2%.

Regarding `CCOc1ccc(C2=Nn3c(nnc3-c3ccccc3OC)SC2)cc1`, the cytotoxicity was 63.4% (active).

On to `CC(=O)N1CCN(CC(=O)Nc2c(Cl)cc(Cl)cc2Cl)CC1`, for which the cytotoxicity was 0%.

Consider `CSCCC(NC(=O)c1ccccc1)C(=O)NCc1ccco1` (stereo unspecified), for which the cytotoxicity is -8.6%.

For the compound `Cc1nn(C(C)(C)C)c(OC(=O)c2cccs2)c1S(=O)(=O)c1ccccc1`, the cytotoxicity was 54.2% (active).

As to `Cc1cc(C)nc(SC2=CS(=O)(=O)c3ccccc32)n1`, the cytotoxicity is 4.3%.

Take `Cc1cccc2cc3c(N)c(C(=O)N4CCOCC4)sc3nc12`: the cytotoxicity was 67.6% (active).

In the case of `CCOC(=O)C1=C(C)OC(N)=C(C#N)C1c1ccc(OC)c(C)c1OC` (stereo unspecified), the cytotoxicity is -1.3%.

On to `Cc1ccc2occ(CN3CCN(c4ccccc4)CC3)c(=O)c2c1`, for which the cytotoxicity was -17%.

Take `Cc1cc(C)c2ccc(C)[n+]([O-])c2c1O`: the cytotoxicity is -4.9%.

Take `COc1ccc(N2C(=O)CC(N3CCN(C4CCc5ccccc5C4)CC3)C2=O)cc1` (stereo unspecified): the cytotoxicity was -10.3%.

`Cc1ccc(N=c2oc3cc(O)ccc3cc2C(N)=O)cc1`: the cytotoxicity is 3.9%.

In the case of `COc1ccc(CCNC(=O)C2CCCN(S(=O)(=O)c3cccc4nonc34)C2)cc1OC` (stereo unspecified), the cytotoxicity is -21.9%.

For the compound `CCSC(SCC)[C@H](O)[C@@H](O)[C@H](O)[C@H](O)CO`, the cytotoxicity is 11.2%.

Turning to `COc1nc(Nc2nc3ccccc3c(=O)[nH]2)nc2ccc(C)cc12`, the cytotoxicity is 86.7% (active).

`COc1cccc(C2C3=C(N=C4SCC(=O)N42)c2ccccc2CC3)c1OC` (stereo unspecified): the cytotoxicity is -2.4%.

As for `O=C1Nc2ccccc2C12OCC(COc1ccc(Cl)cc1)O2` (stereo unspecified), the cytotoxicity was 30.3%.

For `Cn1c(SCc2ccccc2)nnc1-c1ccncc1`, the cytotoxicity is -1.5%.

In the case of `CC(C)c1cc(C(=O)Nc2sc3c(c2C#N)CCC3)no1`, the cytotoxicity was 17.6%.

Take `CCCSc1nc2c(cnn2-c2ccc(F)cc2)c(=O)[nH]1`: the cytotoxicity was -9.3%.

As to `CCCc1nc(SCC(=O)N2CCCc3ccccc32)c2c(=O)n(C)c(=O)n(C)c2n1`, the cytotoxicity is 77% (active).

`CCOC(=O)N1CCC(N(C(=O)Nc2ccccc2)C(C)CC)CC1` (stereo unspecified): the cytotoxicity is -4.7%.

`COc1ccc(-c2cn3c(n2)CCC3)cc1`: the cytotoxicity is 14.1%.

Turning to `Cc1cc(N2CCN(C/C=C/c3ccccc3)CC2)n2ncnc2n1`, the cytotoxicity was -6.5%.

On to `O=C(CSc1nnc(-c2cccs2)o1)N1CCCc2ccccc21`, for which the cytotoxicity is -17.8%.

Take `Cc1cccc2cc(CN(Cc3ccco3)C(=O)c3cccs3)c(=O)[nH]c12`: the cytotoxicity is -11.9%.

As for `COC(=O)CSc1nnc(-c2ccc(OC)cc2OC)o1`, the cytotoxicity is 3.4%.

As for `COc1cc(OC)cc(-c2nnc(SCC(=O)N3c4ccccc4Sc4ccccc43)o2)c1`, the cytotoxicity was -10.6%.

Regarding `CCOc1cccc(C(=O)Nc2ccc(N(CC)CC)cc2)c1`, the cytotoxicity was 79.8% (active).

As to `CSC1=C(C#N)C(c2ccc(C)s2)CC(=O)N1` (stereo unspecified), the cytotoxicity is -8.2%.

Regarding `Cc1ccccc1-c1nc(CS(=O)CC(=O)NCCCN(C)c2ccccc2)c(C)o1` (stereo unspecified), the cytotoxicity was 10.9%.

As to `CC(=O)C1=C(C)OC(N)=C(C#N)C1c1ccco1` (stereo unspecified), the cytotoxicity is -2.2%.

For the compound `CC1=C(C(=O)OCc2ccccc2)C(c2ccco2)C2=C(CC(C)(C)CC2=O)N1` (stereo unspecified), the cytotoxicity is 22.7%.

For the compound `COc1cc(S(=O)(=O)n2nnc3ccccc32)c(OC)cc1Cl`, the cytotoxicity was 60.8% (active).

On to `COc1ccc(/C=N/n2cc(-c3ccc(OC)cc3)nc2N)cc1`, for which the cytotoxicity was -8.1%.

Regarding `COC(=O)C(C(=O)OC)C(C(C)C)C(C(=O)OC)C(=O)OC`, the cytotoxicity was 5.9%.

On to `CCN1CCN(c2nc3ccccc3nc2C(C#N)C(=O)OCc2ccccc2)CC1` (stereo unspecified), for which the cytotoxicity was 58% (active).

For the compound `CN1CCN(c2nc(-c3cccs3)cc(C(F)(F)F)n2)CC1`, the cytotoxicity was 1.7%.

For `CCOc1ccc(-c2cc(C(=O)N3CCN(C)CC3)c3ccccc3n2)cc1`, the cytotoxicity was -8.5%.

With `CCOC(=O)N1CCN(C(=O)CSc2nnc(COc3ccc(Cl)cc3)o2)CC1`, the cytotoxicity was -20.5%.

For the compound `COc1ccccc1NS(=O)(=O)c1ccc(NC(C)=O)cc1`, the cytotoxicity was -0.5%.

As to `O=C(NC1CCCCC1)C(c1ccc(F)cc1)N(Cc1ccco1)C(=O)Cn1nnc2ccccc21` (stereo unspecified), the cytotoxicity was -13.1%.

Regarding `O=C(CN(Cc1ccc2c(c1)OCO2)C(=O)c1cnsn1)NC1CCCC1`, the cytotoxicity was 7%.

Take `Cc1nnc(NC(=O)c2ccc(-c3cccc(C(F)(F)F)c3)o2)s1`: the cytotoxicity is -13.1%.

On to `O=C(Nc1ccc2c(c1)OCO2)Oc1ccccc1`, for which the cytotoxicity was -9.1%.

As to `c1ccc(Cn2ncc3c(NCc4ccco4)ncnc32)cc1`, the cytotoxicity is 8.9%.

Regarding `Cc1ccnc(Sc2nc3c(c(=O)[nH]c(=O)n3C)n2CCCc2ccccc2)n1`, the cytotoxicity was -9.5%.

For the compound `COc1ccc(OC)c(S(=O)(=O)n2nc(-c3ccccc3)cc2N)c1`, the cytotoxicity was -13.7%.

On to `CS(=O)(=O)N1CCC(C(=O)NCc2ccc(F)cc2Cl)CC1`, for which the cytotoxicity was -2.6%.

With `O=C(Cc1ccccc1)N1CCC(C(=O)N2CCN(c3ccc(F)cc3)CC2)CC1`, the cytotoxicity is -6.7%.

As for `CCCCOc1ccccc1NC(=O)Cn1c(-c2nonc2N)nc2ccccc21`, the cytotoxicity is 55.1% (active).

Take `COc1cccc(N2CCN(CC(=O)Nc3nnc(-c4ccccc4)s3)CC2)c1`: the cytotoxicity is 21.2%.

Consider `COc1cccc2sc(N(C)c3ccccc3)nc12`, for which the cytotoxicity is -14%.

Take `COc1cccc2c1C(=O)c1c(O)c3c(c(O)c1C2=O)C[C@@](O)(C(=O)CO)C[C@@H]3O[C@H]1C[C@H](N)[C@H](O)[C@H](C)O1`: the cytotoxicity was 102% (active).

Consider `CC1(C)CC(=O)C(C=Nc2ccccc2)=C(O)C1`, for which the cytotoxicity was 2%.

As for `CCN(c1cccc(C)c1)S(=O)(=O)c1ccc2c(c1)CCN2C(C)=O`, the cytotoxicity is 46.6%.

For `COC(=O)Cc1cc(=O)[nH]c(/N=C(/NC(=O)c2ccccc2)Nc2ccccc2C)n1`, the cytotoxicity was 2.1%.

Regarding `C=CCn1c(O)c(C2=c3ccccc3=NC2=O)s/c1=N/c1nccs1`, the cytotoxicity is -2.6%.

Take `Cc1cc(C)c(C#N)c(SCS(=O)c2ccc(C(C)(C)C)cc2)n1` (stereo unspecified): the cytotoxicity is -4.8%.

Turning to `Cc1ccc(-c2noc(CCC(=O)NCCCN3CCN(c4cccc(Cl)c4)CC3)n2)cc1`, the cytotoxicity is -6.5%.

For the compound `CCCC(=O)Nc1ccc(Cl)c(NC(=O)c2ccco2)c1`, the cytotoxicity is -1.6%.

As to `Cc1ccc2nc(NC3=NCN(Cc4ccc5c(c4)OCO5)CN3)nc(C)c2c1`, the cytotoxicity was 8.3%.

Regarding `CNS(=O)(=O)c1ccc(Oc2ccc(S(=O)(=O)NC)cc2)cc1`, the cytotoxicity was 5%.

Regarding `O=C(O)c1cc(C(=O)O)c(-c2ccccc2)c(C(=O)O)c1`, the cytotoxicity was -22.6%.

Consider `Oc1ccc2cccnc2c1`, for which the cytotoxicity was -7.4%.

For `COc1cc(C(=O)N2CCN(c3cc(Cl)ccc3Cl)CC2)cc(OC)c1OC`, the cytotoxicity was 64.3% (active).

Take `COc1ccc(N(C(=O)CNC(=O)c2ccco2)C(C(=O)NC2CCCCC2)c2ccco2)cc1` (stereo unspecified): the cytotoxicity was -2.6%.

On to `COc1ccccc1NC(=O)CN1CCC(n2nnc3cc(F)ccc32)CC1`, for which the cytotoxicity was -8.8%.

With `CC(C)CC(=O)Nc1ccc(-c2cn3ccsc3n2)cc1`, the cytotoxicity was 51.9% (active).

`Nc1cc(N)cc(-c2nc3ccccc3o2)c1`: the cytotoxicity is 18.2%.

`O=S(=O)(Nc1ccc2c(c1)OCCO2)c1cccc2cccnc12`: the cytotoxicity is -0.7%.

Regarding `O=C(CCCN1CCOCC1)c1ccc2c(c1)OCCO2`, the cytotoxicity is 7.8%.

Turning to `COc1cccc(C(=O)Nc2nnc(-c3ccc(F)cc3)o2)c1`, the cytotoxicity was 31%.

`CCOC(=O)CC(=O)CSc1nc(N)c(C#N)c(-c2ccc(F)cc2)c1C#N`: the cytotoxicity is 5.6%.

For `CCCCN1C(=O)C(O)(CC(=O)c2c(C)n[nH]c2C)c2cc(Br)ccc21` (stereo unspecified), the cytotoxicity was 7.7%.

With `Cn1c(=O)c2c(SCC(=O)N3CCC(Cc4ccccc4)CC3)nc(C3CC3)nc2n(C)c1=O`, the cytotoxicity was -3.8%.

`COC(=O)C1=C(C)NC(C)=C(C(=O)OC)C1c1ccc(OC(=O)c2ccco2)cc1`: the cytotoxicity is -0.4%.

Take `COc1ccc(CCNC(=O)CN2CCN(c3cccc(Cl)c3)CC2)cc1OC`: the cytotoxicity is 1.7%.

For the compound `COc1cccc(-c2nnc(NC(=O)c3ccc(S(=O)(=O)N4CC(C)OC(C)C4)cc3)o2)c1` (stereo unspecified), the cytotoxicity is -5.9%.

`COc1ccc(Oc2c(-c3ccc(O)cc3O)n[nH]c2C)cc1`: the cytotoxicity is 26.3%.

Take `CCSc1nsc(SCC)c1C(N)=O`: the cytotoxicity is -6.7%.

For `CCSc1cc(C2C(C#N)=C(N)OC(C)=C2C(=O)OC)c(C)o1` (stereo unspecified), the cytotoxicity was 3.5%.

As to `COc1ccc(-c2nnc(SCC(=O)Nc3cc(C)on3)n2C)cc1OC`, the cytotoxicity was -16.6%.

Take `Cc1noc(C)c1CSCC(=O)OCC(=O)Nc1sccc1C#N`: the cytotoxicity is 6.1%.

Turning to `COC(=O)c1ccc(C)c(NS(=O)(=O)c2ccc(OC)cc2)c1`, the cytotoxicity is 68% (active).

Regarding `CCOc1ccc2nc(NC(=O)CN3CCC(n4nnc5cc(F)ccc54)CC3)sc2c1`, the cytotoxicity is 55.7% (active).

For `Cc1nc(SCC(=O)N2CCN(c3ccccc3)CC2)c2oc3ccccc3c2n1`, the cytotoxicity is 48.5%.

Take `COCCNc1oc(-c2ccccc2Cl)nc1C#N`: the cytotoxicity was -6%.

With `Cc1ccc(S(=O)(=O)c2c(N)n(/N=C/c3ccco3)c3nc4ccccc4nc23)cc1C`, the cytotoxicity was 11.7%.

Take `CC1(C)Cc2c(c(N3CCCC3)nc3sc4c(N5CCN(CCO)CC5)ncnc4c23)CO1`: the cytotoxicity was 60.5% (active).

As for `COc1ccc(-c2nnc3sc(-c4ccccn4)nn23)cc1`, the cytotoxicity was -5.5%.

Take `Cc1ccc2c(c1)c1c(n2CC(O)Cn2nc(C)c(Br)c2C)C(=O)CCC1` (stereo unspecified): the cytotoxicity was -7.3%.

Take `CCOc1nc(-c2ccccc2)ccc1-c1noc(-c2ccncc2)n1`: the cytotoxicity is 5.2%.

`CC(=O)c1cccc(NC(=O)c2ccc(NS(C)(=O)=O)cc2)c1`: the cytotoxicity is 17.5%.
